Reference: PMC8384837, “Expanding the binding specificity for RNA recognition by a PUF domain”

How the values were obtained:
Experiment in all cases: yeast three-hybrid, YBZ-1, SC-Leu-His + 0.5 mM 3-AT, 4 days
Details in all cases: tags: N-Gal4 AD-HA kept; label: inside an RPR1-promoter hybrid RNA with tandem MS2 sites; ssRNA
PUM1 PUF domain R2-RRC = PUM1 PUF domain R2-RRC (Homo sapiens, UniProt Q14671 828-1176, N899R;Y900R;Q903C)
How it was run: (§1)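 Sequencing with Illumina followed PCR amplification of the repeat regions from transformants grown four days on SC-Leu (input) or SC-Leu-His + 0.5 mM 3-AT (selection). The transformants were strain YBZ-1 with a LexA–MS2 coat fusion and a HIS3 reporter, carrying Pumilio-1 PUF domain libraries and matching RNA elements. The interaction score is the log change in variant frequency from input to selection, computed in log2 with a pseudocount of 1 for absent variants.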

PUM1 PUF domain R3-RAG = PUM1 PUF domain R3-RAG (Homo sapiens, UniProt Q14671 828-1176, C935R;R936A;Q939G)
PUM1 PUF domain R3-RAG, sequence (Q14671 828-1176 C935R/R936A/Q939G): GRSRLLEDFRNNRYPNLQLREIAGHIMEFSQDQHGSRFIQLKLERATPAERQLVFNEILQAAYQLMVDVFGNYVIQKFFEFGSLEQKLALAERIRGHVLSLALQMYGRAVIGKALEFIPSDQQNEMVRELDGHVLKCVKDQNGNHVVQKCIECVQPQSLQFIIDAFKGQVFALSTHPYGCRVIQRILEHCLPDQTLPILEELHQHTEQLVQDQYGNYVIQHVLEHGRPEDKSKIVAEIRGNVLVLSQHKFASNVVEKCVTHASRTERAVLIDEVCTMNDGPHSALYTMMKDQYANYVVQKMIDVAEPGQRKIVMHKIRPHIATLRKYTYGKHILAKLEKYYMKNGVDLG
How it was run: as §1

PUM1 PUF domain R3-QRS = PUM1 PUF domain R3-QRS (Homo sapiens, UniProt Q14671 828-1176, C935Q;Q939S)
PUM1 PUF domain R3-QRS, sequence (Q14671 828-1176 C935Q/Q939S): as the sequence (Q14671 828-1176 C935R/R936A/Q939G) above, with R108Q, A109R, G112S counted along it
How it was run: as §1

PUM1 PUF domain R4-VFP = PUM1 PUF domain R4-VFP (Homo sapiens, UniProt Q14671 828-1176, N971V;H972F;Q975P)
PUM1 PUF domain R4-VFP, sequence (Q14671 828-1176 N971V/H972F/Q975P): as the sequence (Q14671 828-1176 C935R/R936A/Q939G) above, with R108C, A109R, G112Q, N144V, H145F, Q148P counted along it
How it was run: as §1

PUM1 PUF domain R4-WFG = PUM1 PUF domain R4-WFG (Homo sapiens, UniProt Q14671 828-1176, N971W;H972F;Q975G)
PUM1 PUF domain R4-WFG, sequence (Q14671 828-1176 N971W/H972F/Q975G): as the sequence (Q14671 828-1176 C935R/R936A/Q939G) above, with R108C, A109R, G112Q, N144W, H145F, Q148G counted along it
How it was run: as §1

PUM1 PUF domain R8-LFG = PUM1 PUF domain R8-LFG (Homo sapiens, UniProt Q14671 828-1176, N1122L;Y1123F;Q1126G)
PUM1 PUF domain R8-LFG, sequence (Q14671 828-1176 N1122L/Y1123F/Q1126G): as the sequence (Q14671 828-1176 C935R/R936A/Q939G) above, with R108C, A109R, G112Q, N295L, Y296F, Q299G counted along it
How it was run: as §1

PUM1 PUF domain R5-VYF = PUM1 PUF domain R5-VYF (Homo sapiens, UniProt Q14671 828-1176, C1007V;R1008Y;Q1011F)
PUM1 PUF domain R5-VYF, sequence (Q14671 828-1176 C1007V/R1008Y/Q1011F): as the sequence (Q14671 828-1176 C935R/R936A/Q939G) above, with R108C, A109R, G112Q, C180V, R181Y, Q184F counted along it
How it was run: as §1

PUM1 PUF domain R4-GPN = PUM1 PUF domain R4-GPN (Homo sapiens, UniProt Q14671 828-1176, N971G;H972P;Q975N)
PUM1 PUF domain R4-GPN, sequence (Q14671 828-1176 N971G/H972P/Q975N): as the sequence (Q14671 828-1176 C935R/R936A/Q939G) above, with R108C, A109R, G112Q, N144G, H145P, Q148N counted along it
How it was run: as §1

PUM1 PUF domain R5-KQC = PUM1 PUF domain R5-KQC (Homo sapiens, UniProt Q14671 828-1176, C1007K;R1008Q;Q1011C)
PUM1 PUF domain R5-KQC, sequence (Q14671 828-1176 C1007K/R1008Q/Q1011C): as the sequence (Q14671 828-1176 C935R/R936A/Q939G) above, with R108C, A109R, G112Q, C180K, R181Q, Q184C counted along it
How it was run: as §1

PUM1 PUF domain R2-RRC, sequence (Q14671 828-1176 N899R/Y900R/Q903C): as the sequence (Q14671 828-1176 C935R/R936A/Q939G) above, with N72R, Y73R, Q76C, R108C, A109R, G112Q counted along it

## GGCUAGAACUAGUGGAUCCCCCGGCGCCCGGCGGCUCGAGCCCGGGUAAGUGUAAAGAGUCUGCAUGCCGCCGGGCGCCAUGCCUGCAGGUCGACUCUAGAAAACAUG
PUM1 PUF domain R2-RRC
  binding signal: 2.42 log2 enrichment (interaction score)

## GGCUAGAACUAGUGGAUCCCCCGGCGCCCGGCGGCUCGAGCCCGGGUAAGUGUAAUUAGUCUGCAUGCCGCCGGGCGCCAUGCCUGCAGGUCGACUCUAGAAAACAUG
PUM1 PUF domain R3-RAG
  binding signal: 3.75 log2 enrichment (interaction score)
PUM1 PUF domain R3-QRS
  binding signal: 2.68 log2 enrichment (interaction score)

## GGCUAGAACUAGUGGAUCCCCCGGCGCCCGGCGGCUCGAGCCCGGGUAAGUGUAUAUAGUCUGCAUGCCGCCGGGCGCCAUGCCUGCAGGUCGACUCUAGAAAACAUG
PUM1 PUF domain R4-VFP
  binding signal: 3.78 log2 enrichment (interaction score)
PUM1 PUF domain R4-WFG
  binding signal: 2.4 log2 enrichment (interaction score)

## GGCUAGAACUAGUGGAUCCCCCGGCGCCCGGCGGCUCGAGCCCGGGUAAGUGUAAAUAGUCUGCAUGCCGCCGGGCGCCAUGCCUGCAGGUCGACUCUAGAAAACAUG
PUM1 PUF domain R8-LFG
  binding signal: 1.28 log2 enrichment (interaction score)
PUM1 PUF domain R5-VYF
  binding signal: 2.44 log2 enrichment (interaction score)
PUM1 PUF domain R4-GPN
  binding signal: 3.62 log2 enrichment (interaction score)
PUM1 PUF domain R4-WFG
  binding signal: 1.81 log2 enrichment (interaction score)

## GGCUAGAACUAGUGGAUCCCCCGGCGCCCGGCGGCUCGAGCCCGGGUAAGCGUAAAUAGUCUGCAUGCCGCCGGGCGCCAUGCCUGCAGGUCGACUCUAGAAAACAUG
PUM1 PUF domain R8-LFG
  binding signal: 2.38 log2 enrichment (interaction score)

## GGCUAGAACUAGUGGAUCCCCCGGCGCCCGGCGGCUCGAGCCCGGGUAAGUGUCAAUAGUCUGCAUGCCGCCGGGCGCCAUGCCUGCAGGUCGACUCUAGAAAACAUG
PUM1 PUF domain R5-KQC
  binding signal: 3.25 log2 enrichment (interaction score)

## GGCUAGAACUAGUGGAUCCCCCGGCGCCCGGCGGCUCGAGCCCGGGUAAGUGUAAGUAGUCUGCAUGCCGCCGGGCGCCAUGCCUGCAGGUCGACUCUAGAAAACAUG
PUM1 PUF domain R3-QRS
  binding signal: 2.75 log2 enrichment (interaction score)
